In PubChem BioAssay AID485317 (Broad Institute, 2010):
The campaign covered roughly 290,000 compounds. About 11,000 (3.8%) were called active. The sample as a whole holds a higher share of actives than the screen did. Unmarked numbers belong to inactive results.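 Rule for the calls: active = mean replicate inhibition above about 79%, with every replicate also reaching it (limit read from the data); inconclusive = only one of the two criteria met; inactive = mean below limit and not every replicate reaching it.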

target: FAD-linked sulfhydryl oxidase ALR (Homo sapiens) (UniProt P55789); assay: ALR-catalysed DTT oxidation blockers – biochemical, H2O2 detection, HRP-luminol luminescence, single point, primary screen (AID 485317); settings: purified ALR, active compounds read high, concentration not given here
Sequence (P55789 whole entry, looked up): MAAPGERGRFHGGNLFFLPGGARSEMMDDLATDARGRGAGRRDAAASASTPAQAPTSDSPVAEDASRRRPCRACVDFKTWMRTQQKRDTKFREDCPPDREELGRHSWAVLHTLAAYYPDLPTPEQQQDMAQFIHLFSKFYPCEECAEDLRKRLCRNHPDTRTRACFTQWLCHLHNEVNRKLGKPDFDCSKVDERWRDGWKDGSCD

Going from `O=C(c1cc(-c2ccc(Cl)s2)nc2ccccc12)N1CCOCC1` to `CCc1ccc(C(=O)NC(=S)Nc2ccccc2N2CCOCC2)cc1`, the inhibition falls from -1.66% to -1.76%.

Going from `CN1CCC(N(C)S(=O)(=O)c2ccc(NC(=O)c3cccc(C#N)c3)cc2)CC1` to `CCCCc1ccc(NS(=O)(=O)c2cccc(C(=O)N3CCCN(C)CC3)c2)cc1`, the inhibition falls from -3.41% to -4.55%.

Going from `Cc1nc2c(c(C)nn2-c2ccccc2)c(C)c1C` to `S=c1[nH]nc(-c2cc(-c3ccsc3)n[nH]2)n1-c1ccccc1`, the inhibition rises from -7.19% to 67.2%.

Going from `Cc1nc(-c2ccc(Cl)cc2)sc1C1(C)CC(c2ccc(Br)cc2)=NO1` (centres undefined) to `Cc1ccc(-c2csc(-c3cc(C)on3)n2)cc1`, the inhibition rises from -3.38% to -0.833%.

First: CCCCN(C(=O)CCNC(=O)NC12CC3CC(CC(C3)C1)C2)c1c(N)n(CCCC)c(=O)[nH]c1=O
Second: CCCCn1c(N)c(N(CCC(C)C)C(=O)CC2OC(=O)c3ccccc32)c(=O)[nH]c1=O (centres undefined)
The inhibition of the first is higher: -9.44% for the first, -12.6% for the second.

Compared with `CC(=O)CC(CC(=O)NC1CCCCC1)c1ccccc1` (centres undefined), `CC(NCC(=O)Nc1ccccc1C(=O)NC1CC1)c1ccccc1Cl` (centres undefined) is lower in inhibition: -6.14% for the first, -6.65% for the second.

First: CN(CC(=O)NNC(=O)CNC(=O)c1ccccc1Cl)S(=O)(=O)c1ccc(Cl)cc1
Second: O=C(Nc1cc(S(=O)(=O)Nc2ccc(Cl)cc2)ccc1O)c1ccc(F)cc1F
The inhibition of the first is higher: -3.96% for the first, -4.12% for the second.

First: CCN1C(=O)[C@@H]2[C@@H](c3ccc(-c4cccc(Cl)c4)cc3)N3CCC[C@@]3(C(=O)OC)[C@@H]2C1=O
Second: Cc1[nH]n(-c2cccc(Cl)c2)c(=O)c1-c1ccc(Cl)cc1
The inhibition of the first is lower: -0.179% for the first, 32.9% for the second.

Compared with `CC1(C)O[C@@H]2[C@H](O1)[C@@H](COS(=O)(=O)O)O[C@H]2n1cnc2c(=O)[nH]cnc21`, `CC(C)NC(=O)Nc1cccc2c1O[C@H](CN(C)S(=O)(=O)c1cccs1)[C@@H](C)CN([C@H](C)CO)C2=O` is higher in inhibition: -3.87% for the first, 0.238% for the second.

First: O=C(Nc1ncccc1O)c1ccc(S(=O)(=O)N2CCCCCC2)cc1
Second: O=C(Nc1ccccn1)C1CCN(S(=O)(=O)c2ccc3c(c2)OCCO3)CC1
The inhibition of the first is lower: -12.4% for the first, 1.39% for the second.

First: O=C(OCCOCn1cc(Br)c(=O)[nH]c1=O)c1ccccc1
Second: CCCc1nc2ccccc2c(=O)n1NC(=O)c1c(O)c2ccccc2[nH]c1=O
The inhibition of the first is higher: 18.4% for the first, -6.61% for the second.

Compared with `Cc1[nH]c2ccccc2c1C(=O)CN1CC(C)CC(C)C1` (centres undefined), `CCOC(=O)N1CCN(CC(=O)c2c(C)[nH]c3ccccc23)CC1` is lower in inhibition: -7.59% for the first, -13% for the second.

First: CC(=O)Nc1ccc(NC(=O)COC(=O)C2CCC(C(C)(C)C)CC2)cc1 (centres undefined)
Second: CCc1cccc(NC(=O)COC(=O)C2CCN(c3ccc(C(F)(F)F)cn3)CC2)c1
The inhibition of the first is lower: -2.92% for the first, -1.14% for the second.

First: CCOC(=O)CCCCCC(=O)Nc1ccc2c(c1)CC(=O)N([C@@H](C)CO)C[C@H](C)[C@@H](CN(C)Cc1ccccc1)O2
Second: Cc1noc(C)c1COc1ccccc1C(=O)N(C)CC(=O)Nc1cccc(F)c1
The inhibition of the first is higher: -2.17% for the first, -3.03% for the second.

Compared with `CCCCNC(=O)N(O)C1N(/N=C/c2ccccc2O)C(=S)SC1(C)C` (centres undefined), `CCC(C)N1C(=S)SC(C)(C)C1N(O)C(=O)NC1CCCCC1` (centres undefined) is lower in inhibition: -2.9% for the first, -8.63% for the second.

First: COc1ccc(OCC(=O)NNC(=O)c2ccc(-c3ccccc3)cc2)cc1
Second: COc1ccc(C(=O)NNc2cc(C)nc(NNC(=O)c3ccc(OC)cc3)n2)cc1
The inhibition of the first is lower: 1.13% for the first, 12.7% for the second.

Compared with `O=C(CNS(=O)(=O)c1ccc2c(c1)OCCCO2)N1CCN(c2ccc(F)cc2)CC1`, `CC(=O)N1CCOc2ccc(S(=O)(=O)N3CCN(c4cccc(C(F)(F)F)c4)CC3)cc21` is lower in inhibition: 3.71% for the first, -1.95% for the second.

Going from `CC1=NN(C(N)=S)C(=O)C1N=Nc1cc(Cl)ccc1Cl` (centres undefined) to `Cc1ccc(N2CC(C(=O)Nc3cc(Cl)ccc3-n3cncn3)CC2=O)cc1` (centres undefined), the inhibition falls from 34.1% to -10%.

Going from `Cc1ccc(S(=O)(=O)N(C)c2ccc(OCC(=O)OCc3ccc(C#N)cc3)cc2)cc1` to `Cc1ccc2nc(/C(C#N)=C\c3ccc(OC(=O)c4cccs4)cc3)[nH]c2c1`, the inhibition falls from 2.46% to -13.7%.

Going from `CCN(C(=O)CSc1nc2ccccc2n1CC)C1CCS(=O)(=O)C1` (centres undefined) to `CCOC(=O)C1CCN(S(=O)(=O)c2ccc3c(c2)N(C(C)=O)CCO3)CC1`, the inhibition rises from 9.23% to 25.7%.

Compared with `O=C(COC(=O)/C=C/c1nc2ccccc2s1)Nc1ccccc1Oc1ccccc1`, `CC(NC(=O)COC(=O)c1ccc2ccccc2n1)c1ccccc1` (centres undefined) is lower in inhibition: 28.6% for the first, -0.035% for the second.

Compared with `COc1ccccc1NC(=O)C(C)OC(=O)c1ccc(-n2cnnn2)cc1` (centres undefined), `COc1ccc(C(=O)NCC(c2ccco2)N2CCc3ccccc32)cc1OC` (centres undefined) is higher in inhibition: 7.2% for the first, 72.4% for the second.

Compared with `O=C(Oc1ccc(-c2nnco2)cc1)c1ccc(F)c(S(=O)(=O)N2CCOCC2)c1`, `COc1ccc(Cn2c(=S)[nH]c3cc(C(=O)NCCCN4CCOCC4)ccc3c2=O)cc1` is higher in inhibition: -0.68% for the first, 7.86% for the second.

Going from `Cc1cccc(OCC(=O)OCC(=O)Nc2ccc(Cl)cn2)c1` to `CCOc1ccc(NC(=O)CN(C)C(=O)c2c(C)noc2C)cc1OCC`, the inhibition falls from 0.248% to -5.01%.

Going from `Cc1ccccc1C(=O)NCC(c1ccco1)N1CCc2ccccc21` (centres undefined) to `O=c1c2ccccc2ncn1/N=C/c1ccccc1`, the inhibition falls from 27% to -10.9%.

Compared with `CSc1ccc(S(=O)(=O)NCC(=O)OCC(=O)NC2(C#N)CCCCC2)cc1[N+](=O)[O-]`, `CSCCC1NC(=O)N(CC(=O)Nc2cccc(S(=O)(=O)N3CCCCCC3)c2)C1=O` (centres undefined) is higher in inhibition: -5.06% for the first, 9.93% for the second.

Compared with `c1ccc(-c2cc(-c3ccccc3)[nH]n2)cc1`, `c1ccc(-c2nnc(SCc3nc4ccccc4[nH]3)o2)cc1` is higher in inhibition: -15.4% for the first, -5.4% for the second.

First: O=C1C=C(c2ccccc2)CCC1
Second: CCOC(=O)c1c(NC(=S)Nc2ccccc2C)sc2c1CCC2
The inhibition of the first is higher: 0.158% for the first, -0.578% for the second.

Going from `CCc1ccc2nc(Nc3ncc(C(C)=O)c(C)n3)nc(C)c2c1` to `CCCn1c(C)cc(-c2csc(NC(=O)CCc3nc4ccccc4c(=O)[nH]3)n2)c1C`, the inhibition falls from -4.9% to -8.89%.

First: O=C(c1ccncc1)N1CCN(S(=O)(=O)c2cc(C(F)(F)F)cc(C(F)(F)F)c2)CC1
Second: COCCCNC(=O)CC1C[C@H](C(=O)N2CCCCC2)[C@@]2(CCc3ccccc3)c3[nH]c4ccccc4c3CCN2C1=O (some centres undefined)
The inhibition of the first is lower: -17.2% for the first, -3.65% for the second.

Compared with `Clc1ccccc1SCc1nc2ccccc2[nH]1`, `CCOC(=O)c1c(C)oc2cc(Sc3ccccc3)c(O)c(O)c12` is lower in inhibition: -0.577% for the first, -12.1% for the second.

First: COc1cc(/C=C(\C#N)c2nc3c(s2)CC(C)CC3)ccc1O (centres undefined)
Second: CCOc1cccc(/C=N/NC(=S)NCCN2CCOCC2)c1O
The inhibition of the first is higher: 70% for the first, 49.2% for the second.

Going from `Cc1cc(C)c(C)c(S(=O)(=O)Nc2cccnc2)c1C` to `CCCCn1c(N)c(N(CC(C)C)C(=O)CN(C)S(=O)(=O)c2ccc(F)cc2)c(=O)[nH]c1=O`, the inhibition falls from -4.67% to -15.2%.

Going from `CCOC(=O)c1c(NC(=O)CCC(=O)NCc2ccco2)sc2c1CCCC2` to `CC(=O)c1sc(NC(=O)CCN2C(=O)C3CC=CCC3C2=O)nc1-c1ccccc1` (centres undefined), the inhibition falls from 3.61% to 1.73%.

First: O=C(O[C@@H]1[C@H](Cc2ccccc2)NS(=O)(=O)[C@H]2C[C@@H]3C=C[C@]12O3)c1ccccc1Br
Second: CCOc1ccccc1N=C1NC(=O)CS1
The inhibition of the first is higher: 6.25% for the first, -4.82% for the second.

Compared with `CCCCNC(=O)CCn1c(=S)[nH]c2cc3c(cc2c1=O)OCO3`, `Nc1nonc1-n1nnc(C(=O)N/N=C/c2ccccc2O)c1CN1CCCC1` is lower in inhibition: 5.42% for the first, -0.481% for the second.

`Cc1[nH]c2ccccc2c1C(=O)CSCC(=O)O` was tested, and the inhibition was 98.3% (active).
In the case of `CCCCNC(=O)N(O)C1N(/N=C/c2ccc(N(C)C)cc2)C(=S)SC1(C)C` (centres undefined), the inhibition was 98.8% (active).
`Cc1nc(NNC(=O)c2ccccc2)cc(-c2ccccc2)n1` was tested, and the inhibition was 90.8% (active).
With `Cc1[nH]n(C(N)=S)c(=O)c1N=Nc1ccc(Cl)cc1Cl` the inhibition was 96.2% (active).
In the case of `CCN(C(=O)COC(=O)/C=C/c1nc2ccccc2s1)C1CCS(=O)(=O)C1` (centres undefined), the inhibition was 94.6% (active).
In the case of `O=C(NCC(c1ccco1)N1CCc2ccccc21)c1cccc(F)c1` (centres undefined), the inhibition was 95.5% (active).
For `O=c1[nH]c(-c2ccccc2)c(-c2ccccc2)[nH]1`, the inhibition was 98.6% (active).
`CCc1ccc2ncc(C(=O)c3ccccc3)c(N3CCOCC3)c2c1` was tested, and the inhibition was 97.1% (active).
`Cc1cc(-c2n[nH]c(=S)n2-c2ccc(C)c(C)c2)no1` was tested, and the inhibition was 96% (active).
In the case of `CCCc1nc2ccccc2c(=O)n1/N=C/c1ccc(O)c(O)c1`, the inhibition was 98.6% (active).
In the case of `c1ccc2c(CSCc3nc4ccccc4[nH]3)cccc2c1`, the inhibition was 98.7% (active).
`COc1cc(/C=C(\C#N)c2nc3ccccc3[nH]2)ccc1O` was tested, and the inhibition was 99% (active).
`COc1ccc(N2CCN(S(=O)(=O)c3ccc4c(c3)N(C(C)=O)CCO4)CC2)cc1` was tested, and the inhibition was 89.8% (active).
For `CCOC(=O)c1c(NC(=O)C(C)Sc2c[nH]c3ccccc23)sc2c1CCC2` (centres undefined), the inhibition was 94.5% (active).
With `CCOc1cccc(/C=N/N2C(=O)CSC2=S)c1O` the inhibition was 92.9% (active).
`CCN(CC)CCCNC(=O)c1ccc2c(=O)n(Cc3ccc4c(c3)OCO4)c(=S)[nH]c2c1` was tested, and the inhibition was 95% (active).
With `Cc1ccc(N/N=C2\COC(C)(C)CC2=O)cc1` the inhibition was 98.6% (active).
